Our source for the growth values is PubChem BioAssay (NCI).

Common to all, as to assay: NCI-60 one-dose screen, 48 h (100 = growth as untreated, 0 = no growth, -100 = all killed)
One experiment has as its system HCT-15 colon. As to conditions: 10 µM unless noted.
A further experiment relates to HT29 colon. The following applies: 10 µM unless noted.
A further experiment relates to SNB-19 CNS. As to conditions: 10 µM unless noted.
In the next experiment the test system is U251 CNS. The following applies: 10 µM unless noted.
The next experiment concerns PC-3 prostate. As to conditions: 10 µM unless noted.
Another experiment concerns SK-MEL-5 melanoma. As to conditions: 10 µM unless noted.
The test system of a further experiment is UACC-62 melanoma. As to conditions: 10 µM unless noted.
In another experiment the test system is LOX IMVI melanoma. As to conditions: 10 µM unless noted.
The subject of the next experiment is SK-MEL-28 melanoma. The following applies: 10 µM unless noted.
A further experiment relates to SK-MEL-2 melanoma. The following applies: 10 µM unless noted.
A further experiment deals with EKVX NSCLC. The following applies: 10 µM unless noted.
The next experiment concerns SN12C renal. The following applies: 10 µM unless noted.
A further experiment relates to UO-31 renal. As to conditions: 10 µM unless noted.
The test system of the next experiment is TK-10 renal. The following applies: 10 µM unless noted.
For the next experiment, the system named is ACHN renal. As to conditions: 10 µM unless noted.
Another experiment relates to CAKI-1 renal. The following applies: 10 µM.
The next experiment deals with CCRF-CEM leukemia. The following applies: 10 µM unless noted.
The next experiment has as its system MOLT-4 leukemia. As to conditions: 10 µM unless noted.
A further experiment concerns A498 renal. The following applies: 10 µM unless noted.

Compounds without any hit were thinned out: in the full panel of roughly 83,000, 20% have a hit.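 A percent growth of 40 corresponds to 60% growth inhibition; 0 means no net growth; -100 means all cells died. Active threshold: below 10.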 Values without a mark were called inactive. Active and inactive are the calls of the source.

Take `COc1ccc(-c2cc(-c3ccc(Cl)cc3)nc3nc(N)nn23)cc1`: the growth was 90.2% in the experiment on HCT-15 colon; 99.5% with HT29 colon; 91.5% with SNB-19 CNS; 91% with U251 CNS; 106% in the experiment on PC-3 prostate; 93.6% in the experiment on SK-MEL-5 melanoma. The growth is 92.8% in the experiment on UACC-62 melanoma; 105% with LOX IMVI melanoma; 116% in the experiment with SK-MEL-28 melanoma; 103% in the experiment on SK-MEL-2 melanoma; 99.3% in the experiment with EKVX NSCLC; 97.6% in the experiment with SN12C renal. The growth with UO-31 renal was 81%; in the experiment on TK-10 renal, 93.2%; with ACHN renal, 96.3%; in the experiment with CAKI-1 renal, 83.7%; with CCRF-CEM leukemia, 95%; in the experiment on MOLT-4 leukemia, 89%.

Regarding `COc1ccc(-c2nnc(SCc3ccc(O)c4ncccc34)n2-c2ccccc2)cc1`, the growth was 9.65% (active) in the experiment on HCT-15 colon; 59.2% in the experiment on HT29 colon; 14.4% in the experiment with SNB-19 CNS; 11.2% in the experiment with U251 CNS; 20.7% in the experiment on PC-3 prostate; -11% (active) in the experiment on SK-MEL-5 melanoma. In addition, the growth with UACC-62 melanoma is 2.62% (active); with LOX IMVI melanoma, -10.9% (active); in the experiment with SK-MEL-28 melanoma, 20.2%; in the experiment on SK-MEL-2 melanoma it was 33.8%; with EKVX NSCLC, 23.6%; in the experiment with SN12C renal, 24.3%. Moreover, the growth with UO-31 renal is -12.2% (active); with TK-10 renal, 38.4%; in the experiment with ACHN renal it was 4.43% (active); in the experiment on CAKI-1 renal, 11.5%; in the experiment with A498 renal, 35.3%; with CCRF-CEM leukemia, 10.7%. Besides, the growth in the experiment with MOLT-4 leukemia is 17.2%.

Regarding `COc1cc2cc(Oc3ccc(NC(=O)c4cccc(C(F)(F)F)c4)cc3)c(C)nc2cc1OCCN(C)C`, the growth in the experiment on HCT-15 colon is -8.74% (active); in the experiment on HT29 colon, 27.5%; with SNB-19 CNS, 94.2%; with U251 CNS it was 63.4%; in the experiment with PC-3 prostate, 74.2%; in the experiment with SK-MEL-5 melanoma, -7.47% (active). Further, the growth in the experiment on UACC-62 melanoma is 89.4%; in the experiment on LOX IMVI melanoma it was -81.3% (active); in the experiment with SK-MEL-28 melanoma it was 72.2%; in the experiment with SK-MEL-2 melanoma it was 108%; in the experiment with EKVX NSCLC, 83%; in the experiment on SN12C renal, 84.1%. Further, the growth with UO-31 renal was 84%; in the experiment on ACHN renal, 86.6%; with CAKI-1 renal, 75.2%; with A498 renal it was 100%; with CCRF-CEM leukemia it was 41%; with MOLT-4 leukemia it was 67.1%.

With `C#CCOc1ccc(C(Nc2ccc(OC)cc2)c2nnnn2C2CCCCC2)cc1` (stereo not drawn), the growth in the experiment with HCT-15 colon was 97.1%; in the experiment with HT29 colon it was 101%; in the experiment with SNB-19 CNS, 93.3%; with U251 CNS, 89.9%; with PC-3 prostate, 93.8%; in the experiment on SK-MEL-5 melanoma it was 100%. Further, the growth in the experiment with UACC-62 melanoma is 73.4%; in the experiment with LOX IMVI melanoma, 89.2%; in the experiment with SK-MEL-28 melanoma, 109%; in the experiment on SK-MEL-2 melanoma it was 104%; in the experiment with EKVX NSCLC, 87.4%; in the experiment with SN12C renal, 96.5%. Besides, the growth was 80.4% with UO-31 renal; 112% in the experiment with TK-10 renal; 97.3% with ACHN renal; 76.5% with CAKI-1 renal; 91.4% in the experiment on MOLT-4 leukemia.

As for `Oc1ccc(CSc2nnc(-c3ccc(Cl)cc3)o2)c2cccnc12`, the growth in the experiment with HCT-15 colon was 14.4%; in the experiment on HT29 colon it was 102%; with SNB-19 CNS it was 16.5%; with U251 CNS, 10.5%; in the experiment with PC-3 prostate it was 21.4%; in the experiment on SK-MEL-5 melanoma, 11.1%. The growth in the experiment with UACC-62 melanoma was 5.12% (active); with LOX IMVI melanoma, 4.17% (active); with SK-MEL-28 melanoma it was 26.6%; in the experiment on SK-MEL-2 melanoma it was 54.9%; in the experiment with EKVX NSCLC, 34%; with SN12C renal it was 37.4%. Besides, the growth is 2.83% (active) in the experiment on UO-31 renal; 39.1% in the experiment on TK-10 renal; 11.4% in the experiment on ACHN renal; 20.2% in the experiment on CAKI-1 renal; 75.5% in the experiment with A498 renal; 13.3% with CCRF-CEM leukemia. For the same compound, the growth with MOLT-4 leukemia was 15.3%.

On to `COc1cc(/C=N/n2cnc3oc(-c4ccccc4)cc3c2=N)cc(CN2CCCC2)c1O`, for which the growth in the experiment on HCT-15 colon was -85.2% (active); with HT29 colon, -48.2% (active); with SNB-19 CNS it was 21.8%; with U251 CNS it was -45.7% (active); in the experiment with PC-3 prostate, -68.6% (active); in the experiment with SK-MEL-5 melanoma it was 91.5%. The growth was 96.7% in the experiment with UACC-62 melanoma; -88.5% (active) in the experiment on LOX IMVI melanoma; 91.6% in the experiment with SK-MEL-28 melanoma; 113% with SK-MEL-2 melanoma; 97% in the experiment on EKVX NSCLC; -78.8% (active) in the experiment with SN12C renal. Also, the growth was 9.45% (active) in the experiment on UO-31 renal; 114% in the experiment with TK-10 renal; 62.7% in the experiment with CAKI-1 renal; 85.7% in the experiment on A498 renal; -2.49% (active) in the experiment with CCRF-CEM leukemia; 6.5% (active) in the experiment with MOLT-4 leukemia.

In the case of `O=C(CCCCCCN1CC(=O)N2[C@@H](c3ccc(Cl)c(F)c3)c3[nH]c4ccccc4c3C[C@H]2C1=O)NO`, the growth was 98.6% with HCT-15 colon; 89.3% in the experiment with HT29 colon; 86.6% in the experiment with SNB-19 CNS; 85.1% in the experiment on U251 CNS; 63.8% in the experiment with PC-3 prostate; 86% with SK-MEL-5 melanoma. Moreover, the growth with UACC-62 melanoma was 48.7%; in the experiment on LOX IMVI melanoma, -79.9% (active); in the experiment on SK-MEL-28 melanoma it was 86.2%; in the experiment on SK-MEL-2 melanoma, 104%; in the experiment on EKVX NSCLC, 87.9%; with SN12C renal, 83.8%. Moreover, the growth in the experiment on UO-31 renal was 75.3%; in the experiment on TK-10 renal it was 107%; in the experiment with CAKI-1 renal, 70.8%; in the experiment with A498 renal, 106%; in the experiment with MOLT-4 leukemia it was 45.3%.

Take `CCN(CC)CCCC(C)NCC(=O)NC(c1ccc2c(c1)OCO2)c1cc(Cl)c2cccnc2c1O` (stereo not drawn): the growth in the experiment with HCT-15 colon is 20.6%; with HT29 colon it was 23.6%; in the experiment with SNB-19 CNS, 38.1%; with U251 CNS, 30.2%; with PC-3 prostate, 20.1%; with SK-MEL-5 melanoma, -77.4% (active). The growth is -17.6% (active) in the experiment with UACC-62 melanoma; -30.1% (active) with LOX IMVI melanoma; 46.5% with SK-MEL-28 melanoma; 81.4% in the experiment with SK-MEL-2 melanoma; 26% in the experiment with EKVX NSCLC; 38.1% in the experiment on SN12C renal. The growth was 3.38% (active) with UO-31 renal; 45.6% in the experiment with TK-10 renal; 25.2% with ACHN renal; 1.43% (active) with CAKI-1 renal; 81.1% in the experiment on A498 renal; 16.5% in the experiment on CCRF-CEM leukemia. Further, the growth in the experiment with MOLT-4 leukemia was 20.4%.

As to `COc1cc(/C=N/n2cnc3oc(-c4ccccc4)cc3c2=N)cc(CN2CCN(C)CC2)c1O`, the growth in the experiment on HCT-15 colon was 81.4%; in the experiment with HT29 colon, 48.3%; in the experiment on SNB-19 CNS, 110%; in the experiment on U251 CNS it was 108%; with PC-3 prostate, 77.7%; in the experiment with SK-MEL-5 melanoma, 87.9%. Moreover, the growth is 102% in the experiment on UACC-62 melanoma; 79% in the experiment with LOX IMVI melanoma; 94.1% with SK-MEL-28 melanoma; 113% with SK-MEL-2 melanoma; 99.3% in the experiment with EKVX NSCLC; 80.4% in the experiment on SN12C renal. Also, the growth was 74% with UO-31 renal; 113% in the experiment with TK-10 renal; 83.1% in the experiment with ACHN renal; 73.3% in the experiment with CAKI-1 renal; 72.2% in the experiment on A498 renal; 76.4% in the experiment on MOLT-4 leukemia.
